# Measured values published in PubChem BioAssay (NCI).
# About 83,000 compounds went through this panel and 20% of them were active in at least one assay; those are over-represented in the sample as a whole.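 Cells were grown in 96-well plates and exposed to the test compound at a single concentration for 48 hours; results are reported as percent growth, with values below 10 considered active.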 Values without a mark were called inactive. The source made the active and inactive calls.
# System: LOX IMVI melanoma
# Assay: NCI-60 one-dose screen, 48 h (100 = growth as untreated, 0 = no growth, -100 = all killed)
# Settings: 10 µM unless noted
# Description: Growth inhibition of the LOX IMVI human tumor cell line is measured as a screen for anti-cancer activity. Cells are grown in 96 well plates and exposed to the test compound for 48 hours. Compounds are tested at a single concentration, which is 10^-5 M for most compounds. The reported endpoint is percent growth (GI% or GIPRCNT), where numbers from 0 - 100% represent growth inhibition, and numbers from -100% - 0 represent cell death. For example, a value of 40 represents 60% growth inhibition. A value of 0 means no net growth occurred over the course of the experiment. A value of -40 indicates 40% of cells at the beginning of the experiment died by the end of the experiment. A value of -100 means all cells are dead at the end of the experiment.
# NCI-60 Human Tumor Cell Lines Screen was performed using the standard one-dose NCI protocol, which is described in more detail at https://dtp.cancer.gov/discovery_development/nci-60/default.htm.
# Compounds with GIPRCNT values below 10 were considered active. Activity score was based on GIPRCNT using the following formula: […]
# Score is 0 for GIPRCNT values of 100 or above, 50 for GIPRCNT values of 0, and 100 for GIPRCNT values of -100.
row,SMILES,growth
1,N=C1CC(=O)NN1C(=O)CSc1nc2sc3c(c2c(=O)n1-c1ccc(Cl)cc1)CCCC3,97.1%
2,Clc1ccc2c(OCCCN3CCOCC3)c3oc4ccccc4c3nc2c1,12.9%
3,O=c1[nH]c2ccc(Cl)cc2cc1CSc1ccccc1Nc1nccc(-c2ccc(Cl)cc2)n1,98.4%
4,Cc1nc(-c2cc3ccccc3oc2=O)ccc1C(=O)/C=C/c1ccc(Cl)c(Cl)c1,86.9%
5,COc1cc2nc(-c3ccc(Cl)cc3)cc(OCCCNCC3CCCO3)c2cc1OC (stereo not given),-47.8% (active)
6,N#Cc1nc(-c2ccccc2)oc1N1CCC(CO)C1 (stereo not given),88.2%
7,CS(=O)(=O)c1ccc(-c2nc3ccccn3c2-c2nc3ccc([N+](=O)[O-])cc3[nH]2)cc1,100%
8,Cc1cccc2sc(/N=C(\N)C(Cl)(Cl)Cl)nc12,113%
9,C/C(=C(/c1ccc(Cl)cc1)c1ccc(OCCN)cc1)c1ccc(C)cc1,105%
10,Oc1c(Cl)cc(Cl)c2ccc(CN3CCCCC3)nc12,31.7%
11,C#C[C@]1(O)CC[C@H]2[C@@H]3CC=C4c5sc(-c6ccc(F)cn6)nc5CC[C@]4(C)[C@H]3CC[C@@]21C,-63.9% (active)
12,CC(C)(O)c1cncc(-c2ccc3ncnc(N4CCc5cc(F)c(Cl)cc54)c3c2)c1,12.2%
13,Nc1cc(-c2c[nH]c3ccc(F)cc23)nc2cc(-c3c[nH]c4ccc(F)cc34)nn12,-18.8% (active)
14,C/C(=N/NC(N)=S)c1ccc(Nc2nc(SCC(C)C)nc(-c3ccc(F)cc3)c2C#N)cc1,-20% (active)
15,Nc1c(C(=O)Nc2ccc(Cl)cc2)sc2nc(-c3cnccn3)cc(-c3cccs3)c12,-16.8% (active)
16,O=c1/c(=C\c2ccc(-c3ccccc3)o2)sc2nc(-c3ccccc3)nn12,95.9%
17,CN(C)CCCNc1c2ccccc2nc2c1oc1ccc(Cl)cc12,-86.5% (active)
18,O=C(CN1CCOCC1)NNc1ncnc2ccccc12,9.78% (active)
19,O=C1Nc2ccccc2Oc2ccc(S(=O)(=O)CC3CO3)cc21 (stereo not given),29.5%
20,O=C(CSc1nnc(-c2ccc3nc(-c4ccc(Cl)cc4)[nH]c3c2)o1)Nc1ccc(C(=O)/C=C/c2ccc(Cl)cc2)cc1,-24.2% (active)

row,SMILES,growth
1,CSCCC(C(=O)O)N1C(=O)/C(=C/c2ccc(O)c(O)c2)SC1=S (stereo not given),103%
2,CN(C)c1ccc(/C=c2\sc3nc4ccccc4n3c2=O)cc1,118%
3,N#Cc1nc(-c2ccccc2)oc1S(=O)(=O)N1CCN(CCc2ccccn2)CC1,-79.2% (active)
4,CN1C(=O)N(c2ccccc2)C2N=C(N/N=C/c3ccccc3)SC21 (stereo not given),23.2%
5,O=C(CSc1nccc(=O)[nH]1)Nc1ccc(-c2nc3ccccc3[nH]2)cc1,96.9%
6,Cc1c(NC(=O)CSc2nc3sc4c(c3c(=O)n2-c2ccc(Cl)cc2)CCCC4)c(=O)n(-c2ccccc2)n1C,89.5%
7,CCCCCCNC(=O)Oc1ccc(/C(=C(/C)c2ccccc2)c2ccc(OCCN3CCCCCC3)cc2)cc1,-14.5% (active)
8,CN1C(=S)N(C)C2C1NN=C1SC(c3ccccc3)=CC(=O)N12 (stereo not given),92.2%
9,N#Cc1c(-c2ccc(Cl)cc2)nc(SCc2ccc([N+](=O)[O-])cc2)nc1N1CCNCC1,-61.7% (active)
10,CCN1C(=S)N(c2ccccc2)C2NC(=O)N(/N=C/C=C/c3ccccc3OC)C21 (stereo not given),75.4%
11,COc1ccc2[nH]cc(-c3cc(N)n4nc(-c5c[nH]c6ccc(OC)cc56)cc4n3)c2c1,-63.9% (active)
12,CC(=O)Nc1cc(F)cc(-c2ccc3[nH]cc(-c4ccccc4)c3n2)c1,-62.4% (active)
13,O=C1Nc2ccc(Cl)cc2/C1=C/c1ccc(OCC(=O)c2ccc(Br)cc2)cc1,108%
14,COc1cccc(-c2nn(-c3ccccc3)cc2-c2ccnc(N3CCN(C(=O)c4ccccc4)CC3)c2)c1,87.5%
15,Cc1nc2cnc(N)c(C#Cc3cncc(C(=O)Nc4ccc(Cl)c(C(F)(F)F)c4)c3)c2nc1C,-77.4% (active)
16,COc1ccc(N/N=C/c2c(-c3ccc(S(C)(=O)=O)cc3)nc3ccccn23)cc1,16.6%
17,NS(=O)(=O)c1cccc(Nc2nc(SCC(=O)c3ccc(Cl)cc3)nc3ccccc23)c1,28.7%
18,Cc1c(Nc2nnc(SCC(=O)Nc3sc4c(c3C#N)CCCC4)s2)c(=O)n(-c2ccccc2)n1C,88.7%
19,Cc1cccc(/C=C/c2nn3c(-c4ccco4)nnc3s2)c1,98.1%
20,N#Cc1c(-c2ccc(F)cc2)nc2c(C#N)c(Nc3ccccc3)nn2c1N,99.8%
